In ChEMBL document CHEMBL3988442, “University of Dundee, Small-Polar-MMV Screening Library” (2021):
About 13,000 (27%) of roughly 48,000 compounds showed an effect of 50% or more. The list shows a part of the results.

These compounds were tested on Wolbachia pipientis (assay: Anti-Wolbachia Cell-Based Screen). Conditions: 5 µM.
Format: functional
Set-up: scale not given: in the data most compounds retested in dose-response had high values
O=C(Cc1ccco1)N1C[C@H]2CCC[C@@]2(COCc2cccnc2)C1 was tested, and the “Percent Effect” value was -4.256%. With Cc1cc(C)n2cc(CN3CCCC3Cn3nc(C)nc3C)nc2n1 (stereo unspecified) the “Percent Effect” value was -6.959%. CN1CC2(CCN(Cc3cccnc3)CC2)c2cc(F)ccc21 was tested, and the “Percent Effect” value was 3.699%. COc1cc(F)c(C(=O)NCc2cc(C)on2)c(F)c1 was tested, and the “Percent Effect” value was -19.16%. Cc1cccc(CN2CCO[C@@H]3CC(COc4ccccn4)C[C@H]32)n1.O=C(O)C(F)(F)F.O=C(O)C(F)(F)F (stereo partly specified) was tested, and the “Percent Effect” value was 94.81%. CN1CCN(C2CCN(CCOc3ccc(Cl)cc3)CC2)C1=O was tested, and the “Percent Effect” value was 110.5%. In the case of Cc1nc(C)n(CC2CCCN(CCc3ccccn3)C2)n1 (stereo unspecified), the “Percent Effect” value is reported as -0.6255%. With CNS(=O)(=O)c1ccccc1N1CCN(C(C)C(=O)OC)CC1 (stereo unspecified) the “Percent Effect” value was -10.15%. With CS(=O)(=O)N1CCN(C(=O)c2cccc(Cl)c2)CC2(CNC(=O)C2)C1 (stereo unspecified) the “Percent Effect” value was 2.79%. CCc1ccc(C(NCC(N)=O)C(C)(C)C)o1 (stereo unspecified) was tested, and the “Percent Effect” value was -15.62%. With O=C(c1cccc(CO)n1)N1CCOC(c2ccc(Cl)c(Cl)c2)C1 (stereo unspecified) the “Percent Effect” value was -12.21%. COc1ccc(C(C)NC(=O)Nc2nnc(C)s2)cc1OC (stereo unspecified) was tested, and the “Percent Effect” value was 6.701%. For Cc1cccc(C)c1OCCC(=O)N1CCC(c2nncn2C)CC1, the “Percent Effect” value was 0.8719%. CCn1cnnc1CNC(=O)N(C)Cc1ccc2c(c1)OCO2 was tested, and the “Percent Effect” value was 127.8%. CN(C)c1nc(O)cc(C2CCN(C(=O)Cc3ccccn3)C2)n1 (stereo unspecified) was tested, and the “Percent Effect” value was 148.4%. For Cc1nc(C(C)(C)NC(=O)Nc2cccc(C#N)c2)no1, the “Percent Effect” value was -15.63%. c1[nH]c(CC2CCCC2)nc1CN1CCCC2(CCOC2)C1 (stereo unspecified) was tested, and the “Percent Effect” value was -3.102%. In the case of NC(=O)CN1CCC(C(=O)NCCc2nc(-c3ccccc3)cs2)CC1, the “Percent Effect” value is reported as 3.799%. With CC(C)c1cc(CN(C)C(=O)CN2CCNC2=O)no1 the “Percent Effect” value was 133%. CN(C)CCN(C)C(=O)c1cnc2c(c1)nc(-c1ccccc1Cl)n2C was tested, and the “Percent Effect” value was -6.044%. Cc1nc(CN2CCCN(CC(=O)Nc3ccncc3)CC2)no1 was tested, and the “Percent Effect” value was -12.37%. For CNC(=O)CN1CCC(NC(=O)Cc2ccccc2OC(C)C)CC1, the “Percent Effect” value was -20.84%. In the case of CCc1nnc2n1CCN(Cc1csc(-c3ccsc3)n1)C2, the “Percent Effect” value is reported as -5.09%. For CN(C)C(=O)CN1C[C@@H]2CC[C@H](C1)N(Cc1ccc3nsnc3c1)C2, the “Percent Effect” value was 10.45%. In the case of Cc1cc(CNC(=O)CC2CCN(C(C)C)CC2)n(C)n1, the “Percent Effect” value is reported as -16.42%. Cc1nc(CNC(=O)NCC(O)c2ccc(F)cc2F)cs1 (stereo unspecified) was tested, and the “Percent Effect” value was -3.131%. With Cn1c(CN2CCOC[C@H]2c2nc(C(C)(C)C)co2)nc2ccccc21 the “Percent Effect” value was -2.257%. For N#Cc1cccc(C(=O)N2CC(c3nc(-c4ccc[nH]c4=O)no3)C2)c1, the “Percent Effect” value was 9.318%. With CC(C)C(=O)NCCNC(=O)C(C)OCC(F)(F)F (stereo unspecified) the “Percent Effect” value was 2.033%. For COc1cccc(OCC(=O)Nc2cc(C)cnc2OC)c1, the “Percent Effect” value was -3.039%. O=C(c1ccncc1)N1CCc2[nH]nc(Nc3ccccc3)c2C1 was tested, and the “Percent Effect” value was 110.2%. With Cc1cc(CN(Cc2cccs2)CC2CCCO2)no1 (stereo unspecified) the “Percent Effect” value was -7.251%. With Cn1cc(CN2CCO[C@@H]3CN(Cc4ccoc4)C[C@@H]3C2)cn1.O=C(O)C(F)(F)F.O=C(O)C(F)(F)F the “Percent Effect” value was 9.777%. In the case of CN(Cc1ccc(C#N)cc1)C(=O)c1ccnc(OC2CCC2)c1, the “Percent Effect” value is reported as -4.84%. For CC1=Nc2c(c(=O)[nH]n2C2CCCC2)C(c2cccnc2)S1 (stereo unspecified), the “Percent Effect” value was 106.9%. For CNc1ccc(C)cc1C(=O)N[C@H]1C[C@H]2CN(C)CCN2C1, the “Percent Effect” value was 9.233%. Cc1noc(C2CCC3(CCN(C(=O)c4sccc4C)CC3)O2)n1 (stereo unspecified) was tested, and the “Percent Effect” value was 105.9%. For Cc1nc(C)n(CC2CCCCN2CCCO)n1 (stereo unspecified), the “Percent Effect” value was 0.7848%. CN(C)CCn1nc(C2CCN(Cc3ccccc3)C2)c2cccnc21 (stereo unspecified) was tested, and the “Percent Effect” value was 91.7%. For NC(=O)c1ccc(OCCC(=O)NC2CCc3c(F)cccc32)cc1 (stereo unspecified), the “Percent Effect” value was 19.22%. In the case of Cc1ccc(NC2CCN(C(=O)CCCc3cccs3)CC2)nn1, the “Percent Effect” value is reported as 117.7%. With O=C(NC[C@H]1CCCN1)c1cc(COc2cccc(C(F)(F)F)c2)[nH]n1 the “Percent Effect” value was -12.79%. With CCn1ccnc1CN1CCN(c2nccc(OC)n2)CC1C (stereo unspecified) the “Percent Effect” value was -24.68%. With COc1ccc(C)cc1C(C)NC(=O)Cn1ccc(=O)n(C)c1=O (stereo unspecified) the “Percent Effect” value was 121.4%. COc1ccc(C2CC(=O)NCc3nc(N(C)C)sc32)c(O)c1 (stereo unspecified) was tested, and the “Percent Effect” value was -25.68%. O=C1NCC2(CCCN(C(=O)Nc3cccc(-c4cscn4)c3)CC2)O1 (stereo unspecified) was tested, and the “Percent Effect” value was -23.17%. For Cc1ccsc1C(=O)N1CCCC(c2[nH]ncc2S(C)(=O)=O)C1 (stereo unspecified), the “Percent Effect” value was 116.3%. With Cc1nnc(NC(=O)CSCc2cc(=O)n3ccccc3n2)s1 the “Percent Effect” value was 113.7%. In the case of CCCn1[nH]cc/c1=N\C(=O)CN1CCc2c(nc(C3CC3)n2C)C1, the “Percent Effect” value is reported as 122.4%. With Cc1ccc(C)c(CS(=O)(=O)CC(=O)Nc2ccc(F)cc2F)c1 the “Percent Effect” value was -7.067%. For CCCn1cnnc1CNC(=O)CC1C(=O)NCCN1CC(C)(C)C (stereo unspecified), the “Percent Effect” value was 2.919%. For Cc1nn(C(C)C)c(C)c1NC(=O)c1cccnc1, the “Percent Effect” value was 6.145%. With CCc1ncnc2c1CCN(CCOC)CC2.O=C(O)C(F)(F)F the “Percent Effect” value was 104.9%. With CC(C)(C)c1nnc(CN2CCN(C(=O)CC3CCCCC3)CC2)o1 the “Percent Effect” value was -4.944%. In the case of COc1ccc(F)cc1-n1cnc(CCNC(C)=O)c1, the “Percent Effect” value is reported as -9.257%. COC(=O)c1ccc(Cn2cccc(C(F)(F)F)c2=O)s1 was tested, and the “Percent Effect” value was -1.829%. For O=C(NCCc1ccccc1Cl)NCC1(O)CCSC1 (stereo unspecified), the “Percent Effect” value was 5.482%. With Cc1cc(-c2cncnc2)nc(C2CCCN2S(C)(=O)=O)n1 (stereo unspecified) the “Percent Effect” value was 120.6%. For COc1ccc(Cl)cc1C(=O)N1CCCC(n2nc(C)nc2C)C1 (stereo unspecified), the “Percent Effect” value was -10.83%. With CCc1nc(CC(=O)N2CCn3c(nnc3C(C)C)C2)cs1 the “Percent Effect” value was 3.887%. In the case of CC(=O)c1ccc(N2CCCC(CO)(CCOc3ccccc3)C2)nc1 (stereo unspecified), the “Percent Effect” value is reported as 5.356%. For CCC(CC)NC(=O)c1cccnc1-n1cccn1, the “Percent Effect” value was 10.93%. In the case of Cc1nc(CCC(=O)NCC(N)=O)cc(C2CCNCC2)n1, the “Percent Effect” value is reported as 128.9%. With CCCN1CCC(NC(=O)NCCc2nc(CC)c(C)s2)CC1 the “Percent Effect” value was 16.1%. In the case of NCC1CN(c2nc(-c3ccccc3)nc3c2CCNCC3)CCO1 (stereo unspecified), the “Percent Effect” value is reported as 2.56%. With O=C(CC1CCCCC1)N1CCN(C(=O)NCc2ccccn2)CC1 the “Percent Effect” value was -2.156%. For Cc1cnn(C2CN(CC(=O)N(C)Cc3cccs3)C2)c1, the “Percent Effect” value was -27.07%. For O=C(Cc1ccsc1)NCC1OCCc2cn(CC3CC3)nc21 (stereo unspecified), the “Percent Effect” value was -4.734%. O=C(CN1CCCNC1=O)N(Cc1ccccc1)CC(F)F was tested, and the “Percent Effect” value was -9.06%. For CCC(C)NC(=O)c1ccc(NC(=O)CCc2ccncc2)c(C)c1 (stereo unspecified), the “Percent Effect” value was -8.958%. CCOCC1CN(CCOCc2ccccc2)Cc2c1cnn2C (stereo unspecified) was tested, and the “Percent Effect” value was -3.92%. With Cc1occc1-c1nc(NC2CCCC2)ncc1-c1ccccn1 the “Percent Effect” value was 77.82%. In the case of N#Cc1ccc(CNC(=O)NC2CCN(CC(F)(F)F)C2)cc1 (stereo unspecified), the “Percent Effect” value is reported as 9.13%. For COCCC1COC2(CCN(C(=O)C3CCCC3)CC2)C1 (stereo unspecified), the “Percent Effect” value was -1.347%. COCCC(=O)NCCn1nc(C2CCNC2)c2cccnc21.Cl (stereo unspecified) was tested, and the “Percent Effect” value was 104.9%. For Cn1c(C(=O)N2CCC(CC(N)=O)CC2)c(Cl)c2ccccc21, the “Percent Effect” value was -9.644%. CC(C)(C)OCC1CN(CC2CC2)S(=O)(=O)c2cnccc2O1 (stereo unspecified) was tested, and the “Percent Effect” value was 96.42%. For c1ccc(OCc2noc(CN3CCN(C4CCCC4)CC3)n2)cc1, the “Percent Effect” value was 4.136%. CSc1ccsc1C(=O)NS(=O)(=O)c1cnn(C)c1 was tested, and the “Percent Effect” value was -33.43%. In the case of CN(CC(=O)N1CCCC1c1ccccn1)Cc1ccccc1 (stereo unspecified), the “Percent Effect” value is reported as -5.131%. For CN1CCN(Cc2cn3c(n2)CN(C(=O)c2ccccn2)CC3)CC1.O=C(O)C(F)(F)F.O=C(O)C(F)(F)F.O=C(O)C(F)(F)F, the “Percent Effect” value was 6.364%. In the case of NC(=O)c1csc(N2CCN(Cc3cccc4nsnc34)CC2)n1, the “Percent Effect” value is reported as -1.05%. For O=C(O)C(F)(F)F.O=C(O)C(F)(F)F.c1csc(CN2CCO[C@H]3[C@H](OCCN4CCCC4)CC[C@@H]32)n1, the “Percent Effect” value was 6.605%. CCC[C@@H]1CN(Cc2nnc(-c3cccnc3)o2)C[C@H]1NC(C)=O was tested, and the “Percent Effect” value was -9.676%. For Cc1cc(C)c2nc(C)c(C(=O)N3CCC(CCN(C)C)CC3)cc2c1, the “Percent Effect” value was 84.1%. In the case of COc1ccccc1CNC(=O)c1ccccc1-n1cnc(CN)c1, the “Percent Effect” value is reported as 104.3%. In the case of CNS(=O)(=O)c1cccc(C(C)NCc2cccc(C)c2C)c1 (stereo unspecified), the “Percent Effect” value is reported as 8.764%. In the case of COc1ccc(CN2CCC3(CC(=O)N(c4cccc(F)c4)C3)C2)cc1.O=C(O)C(F)(F)F (stereo unspecified), the “Percent Effect” value is reported as 28.15%. With COc1ccccc1OC1CN(C(=O)Cc2c(C)nc3ccccn23)C1 the “Percent Effect” value was -17.73%. In the case of COc1ccccc1C1(C(=O)NCCN2CCOCC2)CCOCC1, the “Percent Effect” value is reported as 3.862%. CNC(=O)C(C)(C)N1CCC[C@H]1C(=O)NC(C)(C)C was tested, and the “Percent Effect” value was -3.15%. For CCn1nc2c(cc1=O)CN(CC(=O)Nc1nnc(C)s1)CC2, the “Percent Effect” value was 120.7%. Cc1noc(CNc2ccc(OC(F)F)cc2OC(F)F)n1 was tested, and the “Percent Effect” value was -10.63%. Cc1cnn(CCNCC(O)COc2ccc(C#N)cc2)c1 (stereo unspecified) was tested, and the “Percent Effect” value was -2.958%. With O=C(NCc1cn2cccnc2n1)C1CC(=O)N(Cc2cccnc2)C1 (stereo unspecified) the “Percent Effect” value was -8.48%. With COCC1c2nnn(C)c2CCN1C(=O)c1ccc(OC)c(F)c1 (stereo unspecified) the “Percent Effect” value was 111.1%. CNC(=O)c1cc2c(nc1N(C)C)CCN(c1ncc(C)cn1)CC2.O=C(O)C(F)(F)F was tested, and the “Percent Effect” value was 101.6%. Cc1cnc(N2CCCC(c3ccccc3)C2)nc1-c1ccnn1C (stereo unspecified) was tested, and the “Percent Effect” value was -17.82%. With CC(C)N1CCc2onc(Cn3cccc3)c2C1.O=C(O)C(F)(F)F the “Percent Effect” value was -0.5475%. With CC(C)(C)c1ncc(C(=O)NCCSc2ccccn2)c(O)n1 the “Percent Effect” value was 2.392%. Cc1noc(C)c1-c1cc(CCC2CN(C(=O)CN)CCO2)ncn1 (stereo unspecified) was tested, and the “Percent Effect” value was 152%.
